Assay results published in PubChem BioAssay (NCATS).
Records with an inconclusive call do not appear. Calls of active or inactive are those of the source. Calls come from the whole dose curve; as a rule, active = well fitted inhibition curve with a large enough effect; inconclusive = small, poorly fitted or top-dose-only effect; inactive = flat fitted curve, though single readings scatter.

What was measured:
Experiment in all cases: qHTS profiling for inhibitors of Plasmodium falciparum proliferation (AID 504749); note: nearly all actives have a fitted effect of over 60% in size
Conditions in all cases: P. falciparum in erythrocytes, SYBR Green DNA, 72 h; series mostly up to 28.7 µM
CP260 = test system: CP260
Procedure, shortened: (§1)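 P. falciparum-infected erythrocytes (0.3% parasitemia, 2.5% hematocrit) incubated with compound 72 h at 37 C, 5% CO2. Parasite DNA detected by SYBR Green after lysis, overnight at room temperature; normalised to 0.29 uM artemisinin and DMSO.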

CP268 = test system: CP268
Procedure, shortened: as §1

CP269 = test system: CP269
Procedure, shortened: as §1

CP286 = test system: CP286
Procedure, shortened: as §1

CP291 = test system: CP291
Procedure, shortened: as §1

CP297 = test system: CP297
Procedure, shortened: as §1

CP335 = test system: CP335
Procedure, shortened: as §1

DIV14 = test system: DIV14
Procedure, shortened: as §1

DIV17 = test system: DIV17
Procedure, shortened: as §1

Dd2 = test system: Dd2
Procedure, shortened: as §1

CP265 = test system: CP265
Procedure, shortened: as §1

CP315 = test system: CP315
Procedure, shortened: as §1

CP262 = test system: CP262
Procedure, shortened: as §1

CP266 = test system: CP266
Procedure, shortened: as §1

CP325 = test system: CP325
Procedure, shortened: as §1

CP329 = test system: CP329
Procedure, shortened: as §1

CP305 = test system: CP305
Procedure, shortened: as §1

DIV30 = test system: DIV30
Procedure, shortened: as §1

DFO2036 = test system: DFO2036
Procedure, shortened: as §1

CP256 = test system: CP256
Procedure, shortened: as §1

Measured: Potency
Potency is the fitted concentration of half-maximal effect.

CCN(CC)CCOc1ccc(C(O)(Cc2ccc(Cl)cc2)c2ccc(C)cc2)cc1 (centres undefined)
active: CP260 11.2 µM | CP268 19 µM | CP269 15.1 µM | CP286 10 µM | CP291 13.5 µM | CP297 16.9 µM | CP335 12 µM | DIV14 9.53 µM | DIV17 15.1 µM | Dd2 10 µM

CNCCC=C1c2ccccc2CCc2ccccc21
inactive: CP268 | CP315
active: CP265 7.94 µM | DIV14 2.13 µM | DIV17 3.79 µM | Dd2 8.91 µM

O=C1OCCN1/N=C/c1ccc([N+](=O)[O-])o1
inactive: CP262 | CP266 | CP269 | CP297 | CP315 | CP325 | CP329
active: Dd2 11.2 µM

CN=C(NC#N)Nc1ccc(C2=NNC(=O)CC2C)cc1 (centres undefined)
not listed: CP260 | CP286 | Dd2 | CP265 | CP262 | DFO2036 | CP256
inactive: all other assays above

C#C[C@]1(O)CC[C@H]2[C@@H]3CCc4cc(OC5CCCC5)ccc4[C@H]3CC[C@@]21C
not listed: CP335 | DIV14 | CP265 | CP262 | CP266 | CP256
inactive: all other assays above

CC(=O)N/N=C/c1ccc([N+](=O)[O-])o1
active: CP260 7.94 µM | Dd2 12.6 µM
not listed: CP297 | DIV17 | CP265 | CP262 | DFO2036 | CP256
inactive: all other assays above

Clc1ccc2c(c1)CCc1cccnc1C2=C1CCNCC1
active: CP286 10 µM | DIV14 7.57 µM | DIV17 9.53 µM | DIV30 16.9 µM | Dd2 4.47 µM
inactive: CP256 | DFO2036

CCCCc1nc(Cl)c(CO)n1Cc1ccc(-c2ccccc2-c2nn[nH]n2)cc1
active: DIV14 8.49 µM
inactive: CP262 | CP268 | CP297

Oc1c(I)cc(Cl)c2cccnc12
active: CP256 2.51 µM
not listed: CP260 | CP291 | DIV14 | CP265 | CP262 | DFO2036
inactive: all other assays above

O=c1c(-c2ccccc2)c1-c1ccccc1
active: CP260 8.91 µM | CP286 7.94 µM | DIV17 10.7 µM | Dd2 10 µM
inactive: CP262

COc1ccc(CN2CCN(C(c3ccc(F)cc3)c3ccc(F)cc3)CC2)c(OC)c1OC
active: CP260 7.94 µM | CP265 11.2 µM | CP269 15.1 µM | CP286 7.08 µM | CP325 16.9 µM | CP335 6.01 µM | DIV14 12 µM | DIV17 12 µM | DIV30 16.9 µM | Dd2 7.94 µM

CC(C)NC[C@@H](O)COc1cccc2ccccc12
active: CP260 12.6 µM | CP265 10 µM | DIV14 13.5 µM | DIV17 9.53 µM | Dd2 12.6 µM
inactive: CP262 | CP266 | CP268 | CP297 | CP315 | CP325

CNCCC(Oc1ccccc1C)c1ccccc1 (centres undefined)
active: DIV14 6.01 µM | DIV17 6.75 µM | Dd2 7.08 µM
not listed: CP268 | CP265 | CP266 | CP329 | CP305 | DIV30 | CP256
inactive: all other assays above

COC(=O)[C@H]1[C@H]2C[C@H]3c4[nH]c5ccccc5c4CCN3C[C@H]2CC[C@@H]1O
not listed: CP260 | CP286 | Dd2 | CP265 | DFO2036 | CP256
inactive: all other assays above

c1ccc(CNCCNCc2ccccc2)cc1
inactive: CP262 | CP315 | CP329
active: CP297 12 µM | DIV14 3.79 µM | DIV17 6.01 µM | Dd2 11.2 µM

CN1CCN(CCCN2c3ccccc3Sc3ccc(S(=O)(=O)N(C)C)cc32)CC1
active: CP265 3.55 µM | DIV14 4.55 µM | DIV30 7.21 µM | Dd2 3.55 µM
inactive: CP262 | CP266 | CP315 | CP329

CCOC(=O)COc1ccc2c(C)c(CCN(CC)CC)c(=O)oc2c1Cl
not listed: CP265 | CP256
inactive: all other assays above

CN(C)CCOc1ccccc1Cc1ccccc1
active: CP260 2.51 µM | CP265 2.24 µM | CP297 4.26 µM | DFO2036 6.31 µM | DIV14 8.49 µM | DIV17 10.7 µM | Dd2 5.01 µM
inactive: CP315 | DIV30

CCCCCCCCCCOCC(O)CN (centres undefined)
inactive: CP260 | CP262 | CP266 | CP269 | CP315 | CP329 | DFO2036
active: DIV14 10.7 µM | Dd2 12.6 µM

CC(C)=CCC1C(=O)N(c2ccccc2)N(c2ccccc2)C1=O
inactive: CP265 | CP266 | CP268 | CP315

CCCOC(C(=O)OC1CCN(C)CC1)(c1ccccc1)c1ccccc1
active: DIV14 7.57 µM | DIV17 7.57 µM | Dd2 12.6 µM
inactive: CP262 | CP266 | CP297 | CP315 | CP329 | DFO2036

CC/C(=C(/CC)c1ccc(O)cc1)c1ccc(O)cc1
not listed: CP260 | CP335 | DIV14 | CP262 | CP256
inactive: all other assays above

NC(CS)C(=O)O (centres undefined)
inactive: CP262 | CP315 | CP329
active: CP260 8.91 µM | DFO2036 12.6 µM | DIV14 6.75 µM | DIV17 9.53 µM | DIV30 16.9 µM

Oc1c(I)cc(I)c2cccnc12
inactive: DIV14

CCCCCCCCCCCCCCCC[N+](C)(C)CCN(Cc1ccc(OC)cc1)c1ncccn1
active: DIV14 7.21 µM
inactive: CP256 | CP265 | CP268 | CP297 | CP305 | CP315 | CP329 | DIV30

CN(C)CC/C=C1\c2ccccc2Sc2ccc(Cl)cc21
active: CP260 8.91 µM | CP286 11.2 µM | DIV14 7.57 µM | DIV17 3.38 µM | Dd2 8.91 µM
inactive: CP262 | CP266 | CP268 | CP297 | CP305 | CP315 | CP329

C[C@@H]1CN(CCCn2c3ccccc3c3ccccc32)C[C@H](C)N1
inactive: CP266 | CP315
active: CP260 11.2 µM | CP265 7.94 µM | CP286 12.6 µM | DFO2036 14.1 µM | DIV14 2.39 µM | DIV17 4.78 µM | DIV30 9.53 µM | Dd2 6.31 µM

CO/N=C1\CN(c2nc3c(cc2F)c(=O)c(C(=O)O)cn3C2CC2)CC1CN (centres undefined)
active: CP260 7.94 µM | CP268 12 µM | CP269 5.36 µM | CP286 7.94 µM | CP335 6.75 µM | Dd2 10 µM
inactive: CP262

OC(CCN1CCCCC1)(c1ccccc1)c1ccccc1
inactive: CP266
active: CP265 8.91 µM | CP286 11.2 µM | CP297 6.01 µM | DIV14 4.26 µM | DIV17 6.75 µM | Dd2 10 µM

CCCCCCCCCCCCCCNCCO
inactive: CP262 | CP266 | CP269 | CP291 | CP315 | CP325 | CP329 | CP335 | DIV30
active: CP260 4.47 µM | CP286 3.55 µM | DFO2036 17.8 µM | Dd2 10 µM

CCOC(=O)/C=C(C)/C=C/C=C(C)/C=C/c1c(C)cc(OC)c(C)c1C
not listed: CP260 | CP286 | CP335 | DIV17 | Dd2 | CP265 | DFO2036 | CP256
inactive: all other assays above

CN(C)/N=N/c1nc[nH]c1C(N)=O
not listed: CP335 | CP256
inactive: all other assays above
